In the library only some 4.8% were active in any assay of this set; here they are far more common.
ssDAF12 agonist: S. stercoralis DAF-12 activation, primary screen; activation, % at 6.8 µM; HEK293 ssDAF-12/GRIP1 lit1-tk-luc reporter, luminescence; % of 3 µM dafachronic acid response; 1% of 370,000 active;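 active = activation above the mean over all tested compounds plus 3 SD, cut at about 0.9% in these data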;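 note: 0% = DMSO-only wells and 100% = 3 µM delta7-dafachronic acid wells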
DAX1 inh-1: NR0B1 (DAX1) inhibition; P51843; HEK293 Gal4-DAX1 luciferase reporter, luminescence; inhibition, % at 6.75 µM; 0.99% of 340,000 active;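 active = inhibition above the mean over all tested compounds plus 3 SD, cut at about 4.2% in these data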;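 note: 0% = DAX1-transfected cells with DMSO and 100% = empty-vector control cells with DMSO; inhibition shows as a rise in luminescence from relieved DAX1 repression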
Target sequence (P51843 207-470 limits assumed): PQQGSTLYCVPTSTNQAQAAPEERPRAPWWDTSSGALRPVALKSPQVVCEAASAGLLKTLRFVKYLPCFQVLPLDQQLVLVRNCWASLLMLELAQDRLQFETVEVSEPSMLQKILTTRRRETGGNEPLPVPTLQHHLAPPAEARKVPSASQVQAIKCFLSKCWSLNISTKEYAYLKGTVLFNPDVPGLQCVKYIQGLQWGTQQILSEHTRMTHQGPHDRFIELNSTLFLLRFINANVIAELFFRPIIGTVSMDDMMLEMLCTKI
hgDAF12 agonist: agonists of H. glycines DAF-12 nuclear receptor. HEK293 GAL4-hgDAF12 UAS-luciferase reporter, agonist luminescence; normalized to butyrate control. activation, % at 6.8 µM. 1.8% of 370,000 active;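 active = activation above a cutoff set at the mean of all screened compounds plus 3 SD, cut at about 10% in these data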;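 note: 0% = DMSO wells and 100% = sodium butyrate wells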
SMARCA2 activ: increases SMARCA2 function in MMTV reporter cells | AID 652017 | 1% of 370,000 active | MG213 cells, MMTV-luciferase reporter, dexamethasone, overnight | activation, % at 9.1 µM; in the data active = activation above about 7.8%;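 note: 0% = vehicle wells and 100% = reference activator wells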
hcDAF12 agonist: activates DAF-12 receptor from parasite H. contortus. HEK293 hcDAF-12 lit1-tk-luc reporter, luminescence; 0% DMSO, 100% Δ7-dafachronic acid. activation, % at 6.8 µM. 1.4% of 370,000 active. AID 652067;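 active = activation above the mean of all tested compounds plus 3 SD, cut at about 5.5% in these data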;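 note: 100% = response to 3 µM Δ7-dafachronic acid high control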
DAX1 inh-2: blocks DAX1 repression of SF-1 activated StAR promoter; HEK293T StAR-luciferase reporter, SF-1/DAX-1 repression relief; inhibition, % at 6.8 µM; 1.1% of 370,000 active; AID 652010;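 active = inhibition above the mean over all tested compounds plus 3 SD, cut at about 3.6% in these data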;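 note: 0% = DAX-1 cells with DMSO and 100% = cells lacking DAX-1 with DMSO; higher inhibition means more luminescence from relief of DAX-1 repression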
* = called active by the depositor.

For CC(=O)Nc1ccc(C=NNc2ccc(S(=O)(=O)Nc3ccccc3C(=O)O)cc2[N+](=O)[O-])cc1 the results were ssDAF12 agonist -0.8, DAX1 inh-1 0.6, hgDAF12 agonist -1.0, SMARCA2 activ -3.8, hcDAF12 agonist -0.5 and DAX1 inh-2 0.5.
For Cc1cccc(CCNC(=O)c2cc(S(=O)(=O)N3CCOCC3)cn2C)c1 the results were ssDAF12 agonist -0.1, DAX1 inh-1 -0.4, hgDAF12 agonist -0.5, SMARCA2 activ -1.8, hcDAF12 agonist 2.8 and DAX1 inh-2 0.2.
For O=C(Nc1sc2c(c1C(=O)O)CCC2)c1cccs1 the results were ssDAF12 agonist -0.8, DAX1 inh-1 1.5, hgDAF12 agonist 3.6, SMARCA2 activ 3.5, hcDAF12 agonist 5.7* and DAX1 inh-2 0.5.
Screening CSc1ccccc1NC(=O)CN(C)C(=O)/C=C/c1ccccc1 returned ssDAF12 agonist -1.5, DAX1 inh-1 0.4, hgDAF12 agonist 2.2, SMARCA2 activ -4.2, hcDAF12 agonist -0.4 and DAX1 inh-2 0.6.
Cc1cc(C)cc(NC(=O)CSc2nnc(Cn3c(=O)sc4ccccc43)n2C)c1 was read as ssDAF12 agonist -1.0, DAX1 inh-1 -1.1, hgDAF12 agonist 3.7, SMARCA2 activ -1.4, hcDAF12 agonist -0.5 and DAX1 inh-2 0.0.
`CN(C)N=Nc1ccc(-c2cn(Cc3ccccc3)cn2)cc1` gave ssDAF12 agonist 1.0*, DAX1 inh-1 1.9, hgDAF12 agonist 10.3, SMARCA2 activ 6.4, hcDAF12 agonist 1.8 and DAX1 inh-2 1.2.
O=C(Nc1cccc(-c2cn3c(n2)SCC3)c1)c1ccc2ccccc2n1 was read as ssDAF12 agonist 0.4, DAX1 inh-1 -0.8, hgDAF12 agonist 12.1*, SMARCA2 activ 0.3, hcDAF12 agonist 4.3 and DAX1 inh-2 2.9.
For Cc1ccc(-c2nc3c4ccccc4ccn3c2Cc2ccccc2C(F)(F)F)cc1 the results were ssDAF12 agonist 0.9*, hgDAF12 agonist 1.9, SMARCA2 activ -1.3, hcDAF12 agonist 4.5 and DAX1 inh-2 0.8.
Screening Cn1c(CNc2nc3ccccc3n2C)nc2ccccc21 returned ssDAF12 agonist -0.2, DAX1 inh-1 -0.2, hgDAF12 agonist 11.2*, SMARCA2 activ 0.2, hcDAF12 agonist 3.3 and DAX1 inh-2 1.8.
O=C1C(c2ccncc2)=C(O)c2ccccc21 was read as ssDAF12 agonist 0.3, DAX1 inh-1 -0.5, hgDAF12 agonist 11.5*, SMARCA2 activ 7.5, hcDAF12 agonist 6.4* and DAX1 inh-2 4.3*.
O=C(c1cccc(COc2ccc(Cl)cc2Cl)c1)N1CCN(c2ccccn2)CC1 was read as ssDAF12 agonist 0.6, DAX1 inh-1 -1.9, hgDAF12 agonist 10.7*, SMARCA2 activ 2.7, hcDAF12 agonist 2.6 and DAX1 inh-2 3.3.
Screening Oc1ccc(C[C@H]2CNC(=S)N2CC2CCCN2C[C@H](Cc2ccc(O)cc2)N2C[C@H](Cc3ccccc3)N(CCc3ccccc3)C2=S)cc1 (some centres undefined) returned ssDAF12 agonist -1.1, DAX1 inh-1 -0.6, hgDAF12 agonist -3.7, SMARCA2 activ -4.0, hcDAF12 agonist -3.3 and DAX1 inh-2 -1.0.
Screening CC(C)(C)OC(=O)N1CCC2CCN(CCc3ccccc3)CC21 (centres undefined) returned ssDAF12 agonist -1.6, hgDAF12 agonist 1.2, SMARCA2 activ -4.7, hcDAF12 agonist 0.2 and DAX1 inh-2 -0.9.
`O=C(NC1CCCCCC1)c1ccc(CS(=O)(=O)Cc2ccccc2F)o1` gave ssDAF12 agonist -1.2, DAX1 inh-1 0.1, hgDAF12 agonist 5.0, SMARCA2 activ -4.4, hcDAF12 agonist -0.3 and DAX1 inh-2 0.0.
For COc1ccc(-c2nc3nc(C)cc(C)n3n2)cc1 the results were ssDAF12 agonist -0.5, DAX1 inh-1 1.5, hgDAF12 agonist 3.3, SMARCA2 activ 1.7, hcDAF12 agonist 5.7* and DAX1 inh-2 1.1.
Screening COc1ccc(NC(=O)NC(C)C2CC3CCC2C3)cc1 (centres undefined) returned ssDAF12 agonist 17.1*, DAX1 inh-1 2.1, hgDAF12 agonist -3.5, SMARCA2 activ 0.1, hcDAF12 agonist 1.1 and DAX1 inh-2 0.3.
Screening Cc1ccc(NCc2nnc(SCC(N)=O)n2CC2CCCO2)c(C)c1 (centres undefined) returned ssDAF12 agonist -1.1, DAX1 inh-1 5.5*, hgDAF12 agonist 2.4, SMARCA2 activ -4.0, hcDAF12 agonist -0.9 and DAX1 inh-2 -0.2.
`CC(=O)Nc1ccc(Nc2nc(C)nc3c2oc2ccccc23)cc1` gave ssDAF12 agonist -1.6, DAX1 inh-1 -0.9, hgDAF12 agonist -4.0, SMARCA2 activ 0.7, hcDAF12 agonist -0.4 and DAX1 inh-2 0.3.
For COc1ccc(C2c3ccc(O)cc3Oc3ncn4nc(-c5ccco5)nc4c32)cc1OC (centres undefined) the results were ssDAF12 agonist -1.0, DAX1 inh-1 0.2, hgDAF12 agonist 0.1, SMARCA2 activ -1.1, hcDAF12 agonist -1.9 and DAX1 inh-2 0.2.
COc1cc(C(=O)N=c2sc3c(C)ccc(OC)c3n2C)cc(OC)c1OC was read as ssDAF12 agonist -1.6, DAX1 inh-1 -0.1, hgDAF12 agonist -2.8, SMARCA2 activ -3.0, hcDAF12 agonist 1.1 and DAX1 inh-2 0.6.
For O=C(C1CCN(S(=O)(=O)c2cccc3cccnc23)CC1)N1CCN(c2ccccc2)CC1 the results were ssDAF12 agonist -1.1, DAX1 inh-1 1.6, hgDAF12 agonist 12.1*, SMARCA2 activ -1.6, hcDAF12 agonist 0.7 and DAX1 inh-2 0.1.
For Cc1cc(O)ccc1N=Cc1c(C(F)(F)F)[nH][nH]c1=O the results were ssDAF12 agonist -0.9, DAX1 inh-1 4.4*, hgDAF12 agonist -1.0, SMARCA2 activ 1.1, hcDAF12 agonist -0.5 and DAX1 inh-2 -0.6.
`Cc1cnc(-c2nc3ccccc3n2C(C(=O)NC(C)(C)C)c2ccncc2)cn1` (centres undefined) gave ssDAF12 agonist 0.1, hgDAF12 agonist 11.0*, SMARCA2 activ 0.6, hcDAF12 agonist -1.1 and DAX1 inh-2 1.3.
`CC(=O)NC(c1ccc(F)c(F)c1)c1nc(-c2ccc(C)c(C)c2)cs1` (centres undefined) gave ssDAF12 agonist -1.6, hgDAF12 agonist -1.0, SMARCA2 activ 0.2, hcDAF12 agonist 0.2 and DAX1 inh-2 -1.3.
Cc1cc(=O)nc2c3ccccc3n(C(C)C(=O)NCCN3CCOCC3)n12 (centres undefined) was read as ssDAF12 agonist -1.1, DAX1 inh-1 0.9, hgDAF12 agonist 1.8, SMARCA2 activ 1.4, hcDAF12 agonist -0.2 and DAX1 inh-2 0.2.
Cc1cc(NC(=O)c2ccc(S(=O)(=O)N(C)C)cc2)no1 was read as ssDAF12 agonist -1.5, DAX1 inh-1 0.2, hgDAF12 agonist 2.6, SMARCA2 activ -0.1, hcDAF12 agonist 1.7 and DAX1 inh-2 -0.3.
Screening O=C(CN(Cc1ccc(F)cc1)C(=O)CCC(=O)Nc1nccs1)NCc1ccc(F)cc1 returned ssDAF12 agonist -1.5, DAX1 inh-1 4.6*, hgDAF12 agonist -2.4, SMARCA2 activ -1.3, hcDAF12 agonist -3.0 and DAX1 inh-2 -0.5.
Cc1ccccc1NC(=O)C(=O)NCCCN1CCCC1=O was read as ssDAF12 agonist -0.4, DAX1 inh-1 1.0, hgDAF12 agonist 0.3, SMARCA2 activ -0.9, hcDAF12 agonist 3.4 and DAX1 inh-2 3.7*.

Bioassay records: PubChem BioAssay, The Scripps Research Institute Molecular Screening Center
